Screening results (PubChem BioAssay)
Hits are enriched below; roughly 3.4% of the tested compounds scored in any of these assays.
TEAD-YAP block – TEAD-YAP interaction inhibition, primary screen, TEAD-YAP interaction inhibitor project, luminescence, HEK-TIYL cells; TEAD-Gal4/YAP UAS-luciferase luminescence; inhibition, % at 9.12 µM; hit rate 1.4% among 640,000; in the data active means inhibition above about 32%
GPR151 ag – activators of human GPR151, primary screen, cell-based, PathHunter beta-arrestin, luminescence | activation, % at 11.2 µM | PathHunter beta-arrestin GPR151 cells | G-protein coupled receptor 151 (Homo sapiens), Q8TDV0 | AID 1508602, 2020 | hit rate 1% among 650,000; in the data active means activation above about 4.9%
Target sequence (Q8TDV0 whole entry, looked up): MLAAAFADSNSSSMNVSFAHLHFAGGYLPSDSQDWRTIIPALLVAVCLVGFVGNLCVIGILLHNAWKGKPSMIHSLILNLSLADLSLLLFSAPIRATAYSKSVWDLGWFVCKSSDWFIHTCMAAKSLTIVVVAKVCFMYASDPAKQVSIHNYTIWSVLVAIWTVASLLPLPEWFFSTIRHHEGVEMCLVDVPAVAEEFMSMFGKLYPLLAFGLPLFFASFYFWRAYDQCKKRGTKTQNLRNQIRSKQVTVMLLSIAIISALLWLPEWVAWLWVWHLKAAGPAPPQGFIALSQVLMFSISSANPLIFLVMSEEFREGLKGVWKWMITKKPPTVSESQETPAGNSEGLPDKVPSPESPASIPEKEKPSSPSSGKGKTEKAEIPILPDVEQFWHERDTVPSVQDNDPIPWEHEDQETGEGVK
FBW7 act – FBW7 E3 ligase activators, primary screen, biochemical, AlphaScreen, human | F-box/WD repeat-containing protein 7 (Homo sapiens), Q969H0 | hit rate 0.13% among 650,000 | normalized activity (activation), % at 26.1 µM | AlphaScreen FBW7–phospho-cyclin E peptide binding, activator screen | AID 1259310, 2017; in the data active means normalized activity above about 1.9%;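 further: purified mutant Fbw7 with reduced substrate affinity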
MITF primary – MITF inhibitors, primary screen, biochemical, AlphaScreen, human | AlphaScreen MITF homodimerization, bead proximity signal | inhibition, % at 2.6 µM | hit rate 0.91% among 650,000; in the data active means inhibition above about 50%
Hits are given with their value.

For COc1cc(C2CC(=O)NC3=C2C(=O)CC(c2ccccc2Cl)C3)ccc1O (stereo not given) the results were TEAD-YAP block inactive, GPR151 ag inactive, FBW7 act inactive and MITF primary inactive.
For O=C(Cn1c2ccccc2c(=O)c2ccccc21)N/N=C/c1ccccc1O the results were TEAD-YAP block 45.0, GPR151 ag inactive, FBW7 act inactive and MITF primary inactive.
For O=C(N/N=C/c1c2ccccc2cc2ccccc12)C(=O)Nc1ccccc1F the results were TEAD-YAP block inactive, GPR151 ag inactive, FBW7 act inactive and MITF primary inactive.
For COc1cc(Nc2cc(Nc3nccc4ccccc34)nc(N)n2)cc(OC)c1OC the results were TEAD-YAP block 77, GPR151 ag inactive, FBW7 act inactive and MITF primary inactive.
For COc1ccc(C(=O)Nc2cc(C)nn2-c2nc3ccc(OC)cc3s2)cc1 the results were TEAD-YAP block inactive, GPR151 ag inactive, FBW7 act inactive and MITF primary inactive.
Screening CCOc1ccc(-c2cc(C(=O)N/N=C(\C)c3ccc(OC)cc3)[nH]n2)cc1 returned TEAD-YAP block 44, GPR151 ag inactive, FBW7 act inactive and MITF primary inactive.
COC(=O)c1ccc(Nc2c3c(nc4ccccc24)CCC3)cc1 was read as TEAD-YAP block 45.5, GPR151 ag inactive, FBW7 act inactive and MITF primary inactive.
`Cc1ccc(/C=C/C(=O)Nc2nn[nH]n2)o1` gave TEAD-YAP block inactive, GPR151 ag inactive, FBW7 act inactive and MITF primary inactive.
For Cc1ccc2sc(-c3ccc(NC(=O)/C=C/C(=O)O)cc3)nc2c1 the results were TEAD-YAP block 92, GPR151 ag inactive, FBW7 act inactive and MITF primary inactive.
Screening COc1ccc(NC2=CC(=O)CCC2)cc1 returned TEAD-YAP block inactive, GPR151 ag inactive, FBW7 act inactive and MITF primary inactive.
Cc1ccc(-c2nc3ccccc3s2)cc1N was read as TEAD-YAP block 54, GPR151 ag inactive, FBW7 act inactive and MITF primary inactive.
CCn1c(C)[n+](CCOC(C)=O)c2cc(Cl)c(Cl)cc21 was read as TEAD-YAP block inactive, GPR151 ag inactive, FBW7 act inactive and MITF primary inactive.
For Cc1ccoc1C(=O)NCC1Cc2cc(-c3ccc(S(C)(=O)=O)cc3)ccc2O1 (stereo not given) the results were TEAD-YAP block 38.8, GPR151 ag inactive, FBW7 act inactive and MITF primary inactive.
`Cc1nc2ccc3nc(NC(=O)c4ccco4)sc3c2s1` gave TEAD-YAP block inactive, GPR151 ag inactive, FBW7 act 26 and MITF primary inactive.
Screening COc1cc(Br)c(/C=N/Nc2nnc(C)n2N)cc1OC returned TEAD-YAP block inactive, GPR151 ag inactive, FBW7 act inactive and MITF primary inactive.
For COc1ccc(-c2cc(=O)oc3c(OC)c(OC)ccc23)cc1 the results were TEAD-YAP block 55.6, GPR151 ag inactive, FBW7 act inactive and MITF primary inactive.
`NC(=S)N/N=C/c1c2ccccc2cc2ccccc12` gave TEAD-YAP block inactive, GPR151 ag inactive, FBW7 act inactive and MITF primary inactive.
For CC(C)NC(=O)N1CCC(c2nnc(C(C)C)o2)CC1 the results were TEAD-YAP block inactive, GPR151 ag inactive, FBW7 act inactive and MITF primary inactive.
For CCN(CC)S(=O)(=O)c1cccc(C(=O)N/N=C/c2ccc(O)c(O)c2O)c1 the results were TEAD-YAP block inactive, GPR151 ag inactive, FBW7 act inactive and MITF primary 61.
Screening O=C(CSc1nnc(-c2ccc3c(c2)OCO3)o1)Nc1ccc2[nH]c(=O)[nH]c2c1 returned TEAD-YAP block inactive, GPR151 ag inactive, FBW7 act 4.6 and MITF primary inactive.
`CCCOc1ccc(C2NC(=O)NC(C)=C2C(=O)OCc2ccc3c(c2)OCO3)cc1` (stereo not given) gave TEAD-YAP block 55, GPR151 ag inactive, FBW7 act inactive and MITF primary inactive.
`COCCCNC(=O)c1ccc(OC(C)=O)cc1` gave TEAD-YAP block inactive, GPR151 ag inactive, FBW7 act inactive and MITF primary inactive.
`CCn1c(SCC(=O)Nc2ccc([N+](=O)[O-])cc2)nnc1-c1ccc(O)cc1` gave TEAD-YAP block 50, GPR151 ag inactive, FBW7 act inactive and MITF primary inactive.
`CSc1ccc(C(Nc2ccccn2)c2ccc3cccnc3c2O)cc1` (stereo not given) gave TEAD-YAP block 78, GPR151 ag inactive, FBW7 act inactive and MITF primary inactive.
Screening O=C(CNc1cccc(Cl)c1)N/N=C/c1ccccc1O returned TEAD-YAP block inactive, GPR151 ag inactive, FBW7 act inactive and MITF primary inactive.
For Cc1cc(C=C2C(=O)N(C)C(=S)N(C)C2=O)c(C)n1-c1ccc(Cl)c(C(=O)O)c1 the results were TEAD-YAP block inactive, GPR151 ag inactive, FBW7 act inactive and MITF primary 68.
For FC(F)(F)c1cccc(CNc2nc(N3CCOCC3)nc3nc[nH]c23)c1 the results were TEAD-YAP block inactive, GPR151 ag inactive, FBW7 act inactive and MITF primary inactive.
`COc1cc(SC)ccc1C(=O)Nc1nc2c(s1)CCCC2` gave TEAD-YAP block 98.3, GPR151 ag inactive, FBW7 act inactive and MITF primary inactive.
`Cc1ccc(SCC(=O)Nc2ccc(Oc3ccc4c(c3)C(=O)N(c3ccccc3C(F)(F)F)C4=O)cc2)cc1` gave TEAD-YAP block inactive, GPR151 ag inactive, FBW7 act inactive and MITF primary inactive.
COc1ccc(/C=C2\SC(=S)N(CC(C)C)C2=O)cc1O was read as TEAD-YAP block inactive, GPR151 ag inactive, FBW7 act inactive and MITF primary inactive.
Screening CCOc1ccccc1CNc1ncnc2c1nc1n2CCCCC1 returned TEAD-YAP block 41.0, GPR151 ag inactive, FBW7 act inactive and MITF primary inactive.
O=C(CCNC(=O)c1ccccc1Cl)NCCCN1CCOCC1 was read as TEAD-YAP block inactive, GPR151 ag inactive, FBW7 act inactive and MITF primary inactive.
For CC(=O)Nc1cccc(Nc2nc(-c3ccccc3F)nc3ccccc23)c1 the results were TEAD-YAP block 32, GPR151 ag inactive, FBW7 act inactive and MITF primary inactive.
For COc1ccccc1NC(=O)c1c(O)c2cccc3c2n(c1=O)CC3 the results were TEAD-YAP block inactive, GPR151 ag inactive, FBW7 act inactive and MITF primary inactive.
For NC(=O)c1ccccc1Nc1ncnc2c1nc1n2CCCCC1 the results were TEAD-YAP block 48, GPR151 ag inactive, FBW7 act inactive and MITF primary inactive.
COc1ccc(C2=Nn3c(nnc3-c3ccc(OC)cc3)SC2)cc1 was read as TEAD-YAP block 49, GPR151 ag inactive, FBW7 act inactive and MITF primary inactive.
O=C(COC(=O)c1cccnc1Cl)Nc1ncc(C(F)(F)F)cc1Cl was read as TEAD-YAP block inactive, GPR151 ag inactive, FBW7 act inactive and MITF primary inactive.
